Laboratory results published in the supplement of paper PMC7695840.
Counter-ions that a name gives are not always drawn.

What was measured:
[1] = system: Staphylococcus aureus MW2 delta-mecA (mecA-); experiment: normalized GFP fluorescence (growth of mecA- strain) (fraction of control range); higher = more growth of mecA- strain; details: compound concentration: 150 uM; cefoxitin: subinhibitory; fluorescent label: GFP
Procedure, shortened: (§1)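 Fluorescence from DsRed (540/590) and GFP (485/520) was recorded after 20 h of static growth at 37 °C and 90% humidity. The wells held a 1:1 mix of pre-induced S. aureus MW2 cells, gene-bearing with DsRed and gene-deleted with GFP, in LB with a daily-set subinhibitory antibiotic dose, dispensed at 5 µL/well onto 150 μM compound (1.5% DMSO) in 1536-well plates, single replicate. Each channel was scaled per plate between single-strain control medians, excluding plates with high untreated ratios and rows with DsRed/GFP >10.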

[2] = system: Staphylococcus aureus MW2 (mecA+); experiment: normalized DsRed fluorescence (growth of mecA+ strain) (fraction of control range); higher = more growth of mecA+ strain; details: compound concentration: 150 uM; cefoxitin: subinhibitory; fluorescent label: DsRed
Procedure, shortened: as §1

Compound	normalized GFP fluorescence [1]	normalized DsRed fluorescence [2]
CCC1(c2cccc(O)c2)CCCCN(C)C1 (configuration not stated) [Meptazinol HCl]	0.168	0.815
O=C1CN=C(c2ccccc2Cl)c2cc([N+](=O)[O-])ccc2N1	0.145	1.02
CC(C)C[C@H](CN)CC(=O)O	0.412	0.571
CC(C)c1cccc(C(C)C)c1O	0.257	0.882
CN1[C@@H]2C[C@@H](OC(=O)[C@H](CO)c3ccccc3)C[C@H]1[C@@H]1O[C@@H]12	0.83	0.7
CC[C@@H](C(N)=O)N1CCCC1=O	0.416	1.14
C[C@H]1CNCCc2ccc(Cl)cc21 [Lorcaserin HCl]	0.467	0.636
C[C@]12CC[C@H]3[C@@H](CCC4=CC(=O)CC[C@@]43C)[C@@H]1CC[C@@H]2O	0.501	0.506
C[N+]1([O-])[C@@H]2CC[C@H]1C[C@@H](OC(=O)C(CO)c1ccccc1)C2 (some centres not stated)	0.483	1.24
CNC(C)(C)Cc1ccccc1	0.75	0.831
NCC1(CC(=O)O)CCCCC1	0.647	0.674
COc1ccc2c(c1)[C@]13CCCC[C@@H]1[C@H](C2)N(C)CC3	0.241	1.04
CN1[C@@H]2CC[C@H]1C[C@@H](OC(=O)[C@H](CO)c1ccccc1)C2	0.693	0.664
O=[N+]([O-])O[C@@H]1CO[C@H]2[C@@H]1OC[C@@H]2O	0.742	1.13
CC(O)CN1CCN(CC(=O)[O-])CCN(CC(=O)[O-])CCN(CC(=O)[O-])CC1.[Gd+3] (configuration not stated)	0.58	0.515
CN1C(=O)CCS(=O)(=O)C1c1ccc(Cl)cc1 (configuration not stated)	0.212	0.676
CC(C)[N+](C)(CCC(C(N)=O)(c1ccccc1)c1ccccc1)C(C)C	0.202	0.447
C[N+]1(C)CCCC(OC(=O)C(O)(c2ccccc2)c2ccccc2)C1 (configuration not stated)	0.765	0.852
Cc1ccc(-c2nc3ccc(C)cn3c2CC(=O)N(C)C)cc1	0.38	0.527
NC(=O)C[S+]([O-])C(c1ccccc1)c1ccccc1 (configuration not stated)	0.716	0.558
C[C@@H]1[C@H](O)[C@@H](C)/C=C/C=C/CC/C=C/C=C/C=C/C=C/[C@H](O[C@H]2O[C@@H](C)[C@H](O)[C@@H](N)[C@H]2O)C[C@@H]2O[C@](O)(C[C@@H](O)[C@H](O)CC[C@@H](O)C[C@@H](O)C[C@@H](O)CC(=O)O[C@H]1C)C[C@H](O)[C@H]2C(=O)O [Nystatin (Fungicidin)]	0.00493	0.585
N[C@@H]1C[C@H]1c1ccccc1.N[C@H]1C[C@@H]1c1ccccc1	0.546	0.701
CC(C)N(CCC(C(N)=O)(c1ccccc1)c1ccccn1)C(C)C (configuration not stated)	0.541	0.697
CNCC(=O)c1ccc(O)c(O)c1 [Adrenalone HCl]	0.708	0.797

Compound	normalized GFP fluorescence [1]	normalized DsRed fluorescence [2]
C[C@@H]1O[C@@H](O[C@@H]2C=C3CC[C@@H]4[C@H](CC[C@]5(C)[C@@H](c6ccc(=O)oc6)CC[C@]45O)[C@@]3(C)CC2)[C@H](O)[C@H](O)[C@H]1O	0.198	0.926
C=C1C[C@@H]2[C@H](CC[C@]3(C)C(=O)CC[C@@H]23)[C@@]2(C)C=CC(=O)C=C12 [Exemestane]	0.367	0.545
CC(NC(C)(C)C)C(=O)c1cccc(Cl)c1 (configuration not stated) [Amfebutamone (Bupropion)]	0.395	0.602
C[N+]1(C)[C@@H]2CC[C@H]1C[C@@H](OC(=O)C(CO)c1ccccc1)C2 (some centres not stated)	0.479	0.574
CC(C)C[C@H]1C(=O)N2CCC[C@H]2[C@]2(O)O[C@](NC(=O)[C@@H]3C=C4c5cccc6[nH]c(Br)c(c56)C[C@H]4N(C)C3)(C(C)C)C(=O)N12	0.246	1.03
COP(=O)(OC)C(O)C(Cl)(Cl)Cl (configuration not stated)	0.2	0.658
Nc1ccncc1	0.334	0.715
CNC(C)[C@H](O)c1ccccc1 (some centres not stated)	0.353	0.809
CNC(=O)Oc1ccc2c(c1)[C@]1(C)CCN(C)[C@@H]1N2C	0.574	0.687
CC(=O)OC1CN2CCC1CC2 (configuration not stated)	0.565	0.665
CN1C[C@H](C(=O)N[C@]2(C)O[C@@]3(O)[C@@H]4CCCN4C(=O)[C@H](Cc4ccccc4)N3C2=O)C=C2c3cccc4[nH]cc(c34)C[C@H]21	0.435	1.11
Cl[C@H]1[C@H](Cl)[C@@H](Cl)[C@@H](Cl)[C@H](Cl)[C@H]1Cl	0.612	0.538
CN(C)C(=O)Oc1ccc[n+](C)c1	0.22	0.58
C#C[C@]1(O)CC[C@H]2[C@@H]3CCC4=CC(=O)CC[C@]4(C)[C@H]3CC[C@@]21C	0.473	0.916
CCC1(c2ccc(N)cc2)CCC(=O)NC1=O (configuration not stated)	0.425	0.946
Oc1cccc2cccnc12	0.00976	0.0478
CNCC(O)c1ccc(O)cc1 (configuration not stated) [Synephrine (Oxedrine)]	0.516	0.777
Cn1c(CCCC(=O)O)nc2cc(N(CCCl)CCCl)ccc21 [Bendamustine HCL]	0.659	0.83
CC[C@H]1CN2CCc3cc(OC)c(OC)cc3[C@@H]2C[C@@H]1C[C@H]1NCCc2cc(OC)c(OC)cc21	0.439	0.948
CC[C@H](C)[C@H]1O[C@]2(C=C[C@@H]1C)C[C@@H]1C[C@@H](C/C=C(\C)[C@@H](O[C@H]3C[C@H](OC)[C@@H](O[C@H]4C[C@H](OC)[C@@H](O)[C@H](C)O4)[C@H](C)O3)[C@@H](C)/C=C/C=C3\CO[C@@H]4[C@H](O)C(C)=C[C@@H](C(=O)O1)[C@]34O)O2.CO[C@H]1C[C@H](O[C@H]2[C@H](C)O[C@@H](O[C@@H]3/C(C)=C/C[C@@H]4C[C@@H](C[C@]5(C=C[C@H](C)[C@@H](C(C)C)O5)O4)OC(=O)[C@@H]4C=C(C)[C@@H](O)[C@H]5OC/C(=C\C=C\[C@@H]3C)[C@]54O)C[C@@H]2OC)O[C@@H](C)[C@@H]1O	0.294	0.502
O=c1n(Cl)c(=O)n(Cl)c(=O)n1Cl	0.337	0.35
C=CCN1CC[C@]23c4c5ccc(O)c4O[C@H]2C(=O)CC[C@@]3(O)[C@H]1C5	0.642	0.643
CCCN1C[C@H](CSC)C[C@@H]2c3cccc4[nH]cc(c34)C[C@H]21 [Pergolide mesylate]	0.105	1.03
O=C(O[C@H]1C[C@H]2CC[C@@H](C1)[N+]21CCCC1)C(O)(c1ccccc1)c1ccccc1 [Trospium chloride (Sanctura)]	0.723	0.453

Compound	normalized GFP fluorescence [1]	normalized DsRed fluorescence [2]
COc1cc2c(c(OC)c1OC)-c1ccc(OC)c(=O)cc1[C@@H](NC(C)=O)CC2	0.0184	0.897
O=P1(NCCCl)OCCCN1CCCl (configuration not stated)	0.399	0.711
C[N+]12CCC(CC1)C(OC(=O)C(O)(c1ccccc1)c1ccccc1)C2 (configuration not stated)	0.468	0.579
CNc1ccc(C(=O)CC(O)CCC(C)C2OC(=O)CC(O)CC(=O)CC(O)CC(O)CC(O)CC(O)CC3(O)CC(O)C(C(=O)OC)C(CC(O[C@@H]4O[C@H](C)[C@@H](O)[C@H](N)[C@@H]4O)/C=C/C=C/C=C/C=C/C=C/C=C/C=C/C2C)O3)cc1.COC(=O)C1C(O)CC2(O)CC(O)CC(O)CC(O)CC(O)CC(=O)CC(O)CC(=O)OC(C(C)CCC(O)CC(=O)c3ccc(N)cc3)C(C)/C=C/C=C/C=C/C=C/C=C/C=C/C=C/C(O[C@@H]3O[C@H](C)[C@@H](O)[C@H](N)[C@@H]3O)CC1O2 (some centres not stated)	0.675	0.626
O=[N+]([O-])O[C@H]1CO[C@H]2[C@@H]1OC[C@H]2O[N+](=O)[O-]	0.915	0.65
O=C1CC[C@@]2(O)[C@H]3Cc4ccc(O)c5c4[C@@]2(CCN3CC2CC2)[C@H]1O5	0.283	0.86
CC(=O)O[C@H]1C[C@@H]2CC[C@@H]3[C@H](CC[C@@]4(C)[C@H]3C[C@H]([N+]3(C)CCCCC3)[C@@H]4OC(C)=O)[C@@]2(C)C[C@@H]1[N+]1(C)CCCCC1 [Pancuronium (Pavulon)]	0.324	0.578
CCN(C(C)=O)c1cccc(-c2ccnc3c(C#N)cnn23)c1	0.782	0.598
CC(NC(C)(C)C)C(=O)c1cccc(Cl)c1 (configuration not stated)	0.332	0.882
CCCC(C)(COC(N)=O)COC(=O)NC(C)C (configuration not stated)	0.54	1.05
CC[C@@H](CO)NC(=O)[C@@H]1C=C2c3cccc4c3c(cn4C)C[C@H]2N(C)C1	0.269	0.713
CCOC(=O)c1cncn1C(C)c1ccccc1 (configuration not stated)	0.248	0.732
O=c1[nH]c2ccccc2n1CCCN1CCC(n2c(=O)[nH]c3cc(Cl)ccc32)CC1 [Domperidone (Motilium)]	0.0985	0.927
C#C[C@]1(O)C=C[C@H]2[C@@H]3CCC4=CC(=O)CC[C@@H]4[C@H]3CC[C@@]21CC [Gestodene]	0.342	0.279
O=C(O)CCCc1ccc(N(CCCl)CCCl)cc1	0.418	1.38
C[C@]12CC[C@@H]3c4ccc(OC(=O)N(CCCl)CCCl)cc4CC[C@H]3[C@@H]1CC[C@@H]2O	0.117	0.515
N[C@@H](Cc1ccc(N(CCCl)CCCl)cc1)C(=O)O	0.309	0.612
CCC(=O)O[C@H]1CC[C@H]2[C@@H]3CCC4=CC(=O)CC[C@]4(C)[C@H]3CC[C@]12C	0.154	0.364
c1ccc2c(c1)Nc1ccccc1S2	0.132	0.671
CO[C@]12C[C@@H](COC(=O)c3cncc(Br)c3)CN(C)[C@@H]1Cc1cn(C)c3cccc2c13	0.411	0.751
CN1C[C@H](C(=O)N[C@]2(C)O[C@@]3(O)[C@@H]4CCCN4C(=O)[C@H](Cc4ccccc4)N3C2=O)C[C@@H]2c3cccc4[nH]cc(c34)C[C@H]21	0.246	0.753
C[C@@H]1CC[C@H]2[C@@H](C)C(=O)O[C@@H]3O[C@@]4(C)CC[C@@H]1[C@]32OO4 [Artemisinin]	0.505	0.66
CC(C)N(CCNC(=O)CN1CCCC1=O)C(C)C [Pramiracetam]	0.568	0.402
